Reference: the supplement of paper PMC12494721
Structures can show the parent of a compound that is named as a salt.

Legend:
Conditions in all cases: 20 µM; incubation time: 27 h, anaerobic, 37 °C;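 for the amine columns active = adjusted P below 0.05 in both replicates with a change the same way and a mean fold change under 0.8 or over 1.25; inactive = the rest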
[1] = tested on: Clostridium sporogenes DSM 1664; assay: growth (OD595) fold change vs plate DMSO controls (fold change (ratio)); higher = more growth
Method in brief: (§1)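 The reported measure is growth: the fold change against the median of DMSO controls on the plate. Absorbance at 595 nm from anaerobic 96-well mGAM cultures grown for 27 h at 37 °C was blank-subtracted, corrected for background with 20 µM compound solutions in water, and converted to OD with a calibration factor of 5. Fold changes above 1.5 appear as NA, and values are the mean of 2 biological replicates.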

[2] = tested on: Escherichia coli IAI1; assay: as above
Method in brief: as §1

[3] = tested on: Klebsiella aerogenes DSM 30053; assay: as above
Method in brief: as §1

[4] = tested on: Ruminococcus gnavus DSM 108212; assay: as above
Method in brief: as §1

[5] = tested on: Klebsiella aerogenes DSM 30053; assay: fold change of Histamine concentration vs plate DMSO controls (fold change (ratio)); higher = more amine produced, active = hit call of the paper (significant change in both replicates, either direction)
Method in brief: (§2)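 Using LC–triple-quadrupole MS with dynamic MRM, amines were quantified against external calibration curves and corrected for drift within each batch. Samples were whole anaerobic mGAM cultures of four gut strains, grown 27 h at 37 °C from OD 0.1 before 1:1 dilution, extracted with cold acetonitrile/methanol containing 0.1% formic acid and centrifuged. Compounds were present at 20 µM final (sweeteners at 50 µM final). The numbers are fold changes versus plate DMSO controls, each the mean of 2 biological replicates.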

[6] = tested on: Clostridium sporogenes DSM 1664; assay: fold change of Tryptamine concentration vs plate DMSO controls (fold change (ratio)); higher = more amine produced, active = hit call of the paper (significant change in both replicates, either direction)
Method in brief: as §2

[7] = tested on: Ruminococcus gnavus DSM 108212; assay: as above
Method in brief: as §2

[8] = tested on: Escherichia coli IAI1; assay: fold change of Putrescine concentration vs plate DMSO controls (fold change (ratio)); higher = more amine produced, active = hit call of the paper (significant change in both replicates, either direction)
Method in brief: as §2

[9] = tested on: Klebsiella aerogenes DSM 30053; assay: as above
Method in brief: as §2

[10] = tested on: Escherichia coli IAI1; assay: fold change of Cadaverine concentration vs plate DMSO controls (fold change (ratio)); higher = more amine produced, active = hit call of the paper (significant change in both replicates, either direction)
Method in brief: as §2

[11] = tested on: Klebsiella aerogenes DSM 30053; assay: as above
Method in brief: as §2

[12] = tested on: Ruminococcus gnavus DSM 108212; assay: fold change of 2-Phenylethylamine concentration vs plate DMSO controls (fold change (ratio)); higher = more amine produced, active = hit call of the paper (significant change in both replicates, either direction)
Method in brief: as §2

SMILES | growth [1] | growth [2] | growth [3] | growth [4] | fold change of Histamine concentration [5] | fold change of Tryptamine concentration [6] | fold change of Tryptamine concentration [7] | fold change of Putrescine concentration [8] | fold change of Putrescine concentration [9] | fold change of Cadaverine concentration [10] | fold change of Cadaverine concentration [11] | fold change of 2-Phenylethylamine concentration [12]
N[C@@H]1C[C@H]1c1ccccc1 [Tranylcypromine hydrochloride] | 1.05 | 0.992 | 1.03 | 1.02 | 1.1 (inactive) | 0.972 (inactive) | 0.964 (inactive) | 1.01 (inactive) | 1.03 (inactive) | 1.03 (inactive) | 0.995 (inactive) | 0.928 (inactive)
C[N+](C)(C)CCCl | 1.05 | 0.994 | 0.986 | 0.97 | 1.01 (inactive) | 1.03 (inactive) | 1.06 (inactive) | 0.949 (inactive) | 0.82 (inactive) | 0.863 (inactive) | 1.08 (inactive) | 1.06 (inactive)
C[C@]12Cc3c[nH]nc3C[C@@H]1CC[C@@H]1[C@@H]2CC[C@@]2(C)[C@H]1CC[C@]2(C)O [Stanozolol] | 1.18 | 0.985 | 1.1 | 1.05 | 0.911 (inactive) | 0.973 (inactive) | 0.976 (inactive) | 0.981 (inactive) | 0.99 (inactive) | 0.959 (inactive) | 1.02 (inactive) | 1 (inactive)
C1=Cc2cccc3cccc1c23 [Acenaphthylene] | 0.849 | 1.03 | 0.96 | 1.15 | 1.02 (inactive) | 0.962 (inactive) | 0.991 (inactive) | 1.02 (inactive) | 1 (inactive) | 1.02 (inactive) | 0.985 (inactive) | 0.996 (inactive)
Nc1nc(N)nc(N)n1 [Melamine] | 0.88 | 0.99 | 0.966 | 1.11 | 0.958 (inactive) | 1.05 (inactive) | 1.01 (inactive) | 0.988 (inactive) | 0.956 (inactive) | 0.95 (inactive) | 1.01 (inactive) | 1.05 (inactive)
COP(=S)(OC)Oc1ccc(SC)c(C)c1 | 1.1 | 1.09 | 0.997 | 0.973 | 0.959 (inactive) | 1.02 (inactive) | 1.08 (inactive) | 0.971 (inactive) | 0.989 (inactive) | 0.98 (inactive) | 1.04 (inactive) | 1.12 (inactive)
CCCC(C)C1(CC)C(=O)NC(=O)NC1=O (configuration not stated) [Pentobarbital] | 1.06 | 1.08 | 0.979 | 0.814 | 1.07 (inactive) | 0.993 (inactive) | 1.02 (inactive) | 1.1 (inactive) | 1.02 (inactive) | 1.01 (inactive) | 0.988 (inactive) | 1.04 (inactive)
C=CC[C@]1(O)CC[C@H]2[C@@H]3CCC4=CCCC[C@@H]4[C@H]3CC[C@@]21C [Allylestrenol] | 1.01 | 1.01 | 1.06 | 1.09 | 0.993 (inactive) | 1.03 (inactive) | 1.01 (inactive) | 0.977 (inactive) | 0.992 (inactive) | 0.924 (inactive) | 1.02 (inactive) | 1.1 (inactive)
Nc1c([N+](=O)[O-])ccc(Oc2ccccc2)c1Cl | 0.859 | 0.991 | 0.998 | 1.03 | 0.974 (inactive) | 1.02 (inactive) | 1.01 (inactive) | 0.973 (inactive) | 1.01 (inactive) | 1.04 (inactive) | 1.01 (inactive) | 0.982 (inactive)
CN(C)C(=O)Oc1cccc([N+](C)(C)C)c1 [Neostigmine bromide] | 0.939 | 0.975 | 1.01 | 0.886 | 0.992 (inactive) | 1.07 (inactive) | 1.03 (inactive) | 0.992 (inactive) | 0.998 (inactive) | 1.02 (inactive) | 1 (inactive) | 1.01 (inactive)
CC(=O)[C@H]1CC[C@H]2[C@@H]3CC[C@H]4C[C@H](O)CC[C@]4(C)[C@H]3C(=O)C[C@]12C [Alfaxalone] | 1.12 | 1.03 | 1.02 | 1.13 | 1.06 (inactive) | 0.957 (inactive) | 0.959 (inactive) | 0.994 (inactive) | 1.06 (inactive) | 1 (inactive) | 1.02 (inactive) | 0.913 (inactive)
CC(CCc1ccccc1)NC(C)C(O)c1ccc(O)cc1 (configuration not stated) [Nylidrin] | 0.853 | 1.13 | 1.21 | 1 | 1 (inactive) | 0.986 (inactive) | 0.929 (inactive) | 1.03 (inactive) | 1.05 (inactive) | 0.961 (inactive) | 1.02 (inactive) | 0.902 (inactive)
NCC(O)c1ccc(O)cc1 (configuration not stated) [Octopamine hydrochloride] | 0.798 | 1.03 | 0.986 | 0.994 | 1.04 (inactive) | 1.04 (inactive) | 0.937 (inactive) | 1.11 (inactive) | 1.02 (inactive) | 1.01 (inactive) | 1 (inactive) | 0.875 (inactive)
Fc1ccc(Oc2ccnc3cc(Cl)cc(Cl)c23)cc1 | 1.06 | 1.01 | 1.02 | 1.04 | 1.02 (inactive) | 1.01 (inactive) | 0.957 (inactive) | 1.05 (inactive) | 1.02 (inactive) | 0.961 (inactive) | 1 (inactive) | 0.915 (inactive)
O=C(O)C(F)(F)C(F)(F)C(F)(F)C(F)(F)C(F)(F)C(F)(F)F [PFHpA (Perfluoroheptanoic acid)] | 0.939 | 1.01 | 0.994 | 0.995 | 0.997 (inactive) | 1.06 (inactive) | 0.979 (inactive) | 1.03 (inactive) | 1.02 (inactive) | 1.04 (inactive) | 1 (inactive) | 0.98 (inactive)
C[C@@H]1CC[C@H]2[C@@H](C)C(=O)O[C@@H]3O[C@@]4(C)CC[C@@H]1[C@]32OO4 [Artemisinin] | 0.953 | 0.972 | 1.02 | 1.13 | 1.01 (inactive) | 1.02 (inactive) | 1.03 (inactive) | 1.01 (inactive) | 1.01 (inactive) | 0.966 (inactive) | 1.01 (inactive) | 1.03 (inactive)
O=c1[nH]c2ccccc2n1C1CCN(CCCC(c2ccc(F)cc2)c2ccc(F)cc2)CC1 [Pimozide] | 1.41 | 0.978 | 0.99 | 1.25 | 1.01 (inactive) | 0.938 (inactive) | 0.846 (inactive) | 0.979 (inactive) | 1.01 (inactive) | 0.964 (inactive) | 0.995 (inactive) | 0.898 (inactive)
Cc1cc(C)nc(Nc2ccccc2)n1 | 0.995 | 1.06 | 0.999 | 1.01 | 0.986 (inactive) | 1 (inactive) | 1 (inactive) | 1.05 (inactive) | 1.02 (inactive) | 1.05 (inactive) | 1.02 (inactive) | 1.04 (inactive)
CNCC(O)c1ccc(O)cc1 (configuration not stated) [Synephrine] | 1.04 | 1.09 | 1.01 | 0.887 | 1.02 (inactive) | 0.997 (inactive) | 1.05 (inactive) | 1.11 (inactive) | 0.982 (inactive) | 0.997 (inactive) | 0.989 (inactive) | 1.09 (inactive)
Cc1c(COC(=O)[C@@H]2[C@H](/C=C(\Cl)C(F)(F)F)C2(C)C)cccc1-c1ccccc1 (racemic) | 1.05 | 1.09 | 0.978 | 1.13 | 1.02 (inactive) | 0.975 (inactive) | 1.03 (inactive) | 1 (inactive) | 0.953 (inactive) | 0.864 (inactive) | 0.989 (inactive) | 1.07 (inactive)
CCN(CC)CCOC(=O)C(O)(c1ccccc1)c1ccccc1 [Benactyzine hydrochloride] | 1.07 | 1.01 | 1.01 | 0.944 | 0.998 (inactive) | 0.997 (inactive) | 1.06 (inactive) | 1.02 (inactive) | 0.992 (inactive) | 0.986 (inactive) | 0.999 (inactive) | 1.07 (inactive)
CC(Cc1ccc(O)cc1)NCC(O)c1cc(O)cc(O)c1 (configuration not stated) [Fenoterol hydrobromide] | 1 | 1 | 1.01 | 1.21 | 1.06 (inactive) | 0.982 (inactive) | 1.04 (inactive) | 1.02 (inactive) | 1.04 (inactive) | 0.983 (inactive) | 0.991 (inactive) | 1.04 (inactive)
CCN(C(C)=O)c1cccc(-c2ccnc3c(C#N)cnn23)c1 [Zaleplon] | 1.07 | 0.995 | 1.05 | 1.05 | 0.987 (inactive) | 0.972 (inactive) | 1.02 (inactive) | 1.03 (inactive) | 0.992 (inactive) | 1.02 (inactive) | 1.01 (inactive) | 1.04 (inactive)
O=C(Nc1ccccc1-c1ccc(Cl)cc1)c1cccnc1Cl | 0.923 | 1.02 | 0.996 | 0.965 | 0.953 (inactive) | 0.954 (inactive) | 0.949 (inactive) | 1 (inactive) | 0.985 (inactive) | 0.979 (inactive) | 0.999 (inactive) | 0.916 (inactive)
O=c1[nH]c2ccccc2n1CCCN1CCC(n2c(=O)[nH]c3cc(Cl)ccc32)CC1 [Domperidone] | 0.989 | 0.963 | 1.08 | 0.669 | 0.906 (inactive) | 1.03 (inactive) | 0.984 (inactive) | 1.01 (inactive) | 0.951 (inactive) | 1.03 (inactive) | 1 (inactive) | 1.03 (inactive)
C=C1CC[C@@]2(O)[C@H]3Cc4ccc(O)c5c4[C@@]2(CCN3CC2CC2)[C@H]1O5 [Nalmefene hydrochloride] | 1.08 | 0.981 | 1.02 | 1.07 | 1.02 (inactive) | 0.942 (inactive) | 0.59 (inactive) | 0.99 (inactive) | 1.02 (inactive) | 1.03 (inactive) | 1.01 (inactive) | 0.578 (inactive)
